Shown are actives, neighbours in structure and some others; about 2.1% of the full set was active somewhere.
Myeloid diff 2 – induction of myeloid progenitor differentiation, primary screen, cell-based, flow cytometry, MLPCN library. 360,000 tested, 1% active. ER-HoxA9 myeloid progenitors, lysozyme-GFP differentiation. calls only at 10 µM;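 active means normalized GFP-positive differentiation at or above the plate's own cutoff, the solvent-only control mean plus 3 SD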;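 further: cells exposed to compound for four days before flow analysis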
Rpn11 block – Rpn11 (PSMD14) deubiquitinase inhibitors, primary screen, biochemical, fluorescence polarization, uHTS; 26S proteasome non-ATPase regulatory subunit 14 (Homo sapiens), O00487; human 26S proteasome, Ub4-pepOG fluorescence polarization; 20S core pre-blocked with epoxomicin; inhibition, % at 20 µM; 360,000 tested, 0.59% active; AID 588493, 2011;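 active means inhibition at 20 µM, scaled to each plate's controls, above about 33%, limit read from the data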
Target sequence (O00487 whole entry, looked up): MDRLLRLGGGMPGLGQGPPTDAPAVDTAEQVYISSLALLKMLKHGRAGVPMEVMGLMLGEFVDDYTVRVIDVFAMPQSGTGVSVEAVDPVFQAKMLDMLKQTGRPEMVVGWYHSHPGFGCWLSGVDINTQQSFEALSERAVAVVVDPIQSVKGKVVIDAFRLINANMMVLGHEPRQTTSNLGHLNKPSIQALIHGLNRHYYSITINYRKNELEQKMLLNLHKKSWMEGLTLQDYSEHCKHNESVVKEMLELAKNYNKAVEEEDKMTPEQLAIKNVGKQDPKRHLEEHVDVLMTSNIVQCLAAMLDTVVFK
TPT1 inhibitor – Candida albicans TPT1 enzyme inhibitors, primary screen, biochemical, fluorescence polarization; tRNA 2'-phosphotransferase TPT1 (Candida albicans SC5314); recombinant caTPT1, FP RNA substrate dephosphorylation; inhibition, % at 5 µM; 300,000 tested, 0.81% active; AID 1962, 2009;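 active means inhibition above the mean of all tested compounds plus 3 SD, set per screening campaign, cut at about 24% in these data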
HNF4A DNA FP – change in binding of human HNF4A to DNA, primary screen, biochemical, fluorescence polarization, FITC-DNA | Hepatocyte nuclear factor 4-alpha (Homo sapiens), P41235 | 1 h | activity change, % at 10 µM | 360,000 tested, 0.3% active | AID 1224865, 2016; in the data active means activity change above about 30%, passing the limit was not always enough
Myeloid diff CP1 – inducers of myeloid progenitor differentiation, confirmation, cell-based, GFP/Mac1 flow cytometry, cherry pick 01 | shares compounds with Myeloid diff 2 | ER-HoxA9 myeloid progenitors, GFP/Mac1 double-positive flow | calls only | 2,300 tested, 2% active;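 active means share of green or green-and-red cells above 9 and 9% in run 1 or 4 and 3% in run 2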
GFP autofluor – flagged as fluorescent in myeloid differentiation counter-screen; ER-HoxA9 myeloid progenitors, no estrogen, GFP autofluorescence flow cytometry; vehicle wells 0%, positive control 100%; shares compounds with Myeloid diff 2; AID 651707; 2,300 tested, 7.4% active; fluorescence response, % (no concentration beside the values);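 active means over 5% cells positive for green fluorescent reporter, or over 2% positive for both it and APC stain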
Hits are given with their value; – = inactive; ? = inconclusive; · = not tested or not shown; + = active, no number.

SMILES | Myeloid diff 2 | Rpn11 block | TPT1 inhibitor | HNF4A DNA FP | Myeloid diff CP1 | GFP autofluor
CCOC(=O)C1=C(CN2c3ccccc3CC2C)NC(=O)NC1c1ccccc1 (stereo not given) | + | – | – | – | – | –
COc1ccc2[nH]c3c(c2c1)CCNC3c1ccc([N+](=O)[O-])o1 (stereo not given) | + | – | – | – | – | 99
O=C(NCCCn1ccnc1)C(=O)NC1CCCCC1 | + | – | – | – | – | –
COc1ccc(OCC(=O)NCCNC(=O)c2cccnc2)cc1 | – | – | – | – | · | ·
CN(C(=O)COc1ncnc2ccccc12)C1CCCCC1 | – | – | · | – | · | ·
COc1ccc(N2CCN(C(=O)c3ccc(Cl)c(S(=O)(=O)N4CCOCC4)c3)CC2)cc1 | – | – | · | – | · | ·
N#Cc1ccc(-c2cccs2)nc1SCc1cccnc1 | ? | – | – | – | · | ·
Cc1ccc(NC(=O)c2ccnc(C(C)(C)C)c2)cc1 | – | – | – | – | – | –
COc1ccc(C2CC(C(F)(F)F)n3nc(C(=O)O)c(Cl)c3N2)cc1OC (stereo not given) | – | – | – | – | – | –
CCOC(=O)CCn1cc(F)c(=O)n(Cc2ccccc2)c1=O | – | – | – | – | · | ·
Cc1ccc(-c2cc3nc(C)cc(C)n3n2)cc1 | – | – | – | – | · | ·
CSCC[C@H](NS(=O)(=O)c1ccc(C)cc1)C(=O)N1CCC(C(=O)N[C@@H](Cc2ccc(O)cc2)C(=O)O)CC1 | – | – | – | – | · | ·
Fc1ccc(/C=C/c2nnc(-c3cccs3)o2)cc1 | – | – | – | – | · | ·
COC(=O)c1cn(NC(=O)c2ccc(OC)c(OC)c2)c(=O)c2ccccc12 | + | – | – | – | – | –
O=C(Nc1cccc(C(=O)NC2CCCC2)c1)c1ccccc1 | – | – | – | – | · | ·
O=C(CSc1ncnc2sc(-c3ccccc3)cc12)NC1CCS(=O)(=O)C1 (stereo not given) | – | – | – | – | · | ·
CCOC1=C2CN(S(=O)(=O)c3ccc(C)cc3)C(c3ccc(C)cc3)CC2N(S(=O)(=O)c2ccc(C)cc2)C(c2ccccc2)C1 (stereo not given) | – | · | · | – | · | ·
CCC(C(=O)Nc1sc(C(N)=O)c(C)c1C(=O)OC)c1ccccc1 (stereo not given) | – | – | – | – | – | –
COc1ccccc1NS(=O)(=O)c1cc(NC(=O)c2cccs2)ccc1N1CCCC1 | – | – | – | – | · | ·
Cc1cnc(NC(=O)CSc2ccccc2)s1 | + | – | – | – | – | –
Cc1ccc(C2=NCCNC2=O)c(C)c1 | – | – | – | – | – | –
O=C(NCc1ccco1)c1cccc2c1C(=O)c1ccc(N3CCC(Cc4ccccc4)CC3)cc1S2(=O)=O | – | – | · | – | · | ·
O=C(CCC(=O)c1ccc(F)cc1)OC1CCOC1=O (stereo not given) | – | – | – | – | · | ·
COc1ccc(OC)c(CNC(=O)Cc2c(C(=O)O)[nH]c3ccc(Cl)cc23)c1 | – | – | – | – | · | ·
O=C(CSc1nnc(CNC(=O)c2ccco2)o1)Nc1ccc(Cl)cc1 | – | – | – | – | · | ·
SMILES | Myeloid diff 2 | Rpn11 block | TPT1 inhibitor | HNF4A DNA FP | Myeloid diff CP1 | GFP autofluor
CCOC(=O)N1CCN(C(=O)C2CCN(S(=O)(=O)N3CCCC3)CC2)CC1 | + | – | – | – | – | –
O=C(Oc1ccc(Nc2ncnc3ccccc23)cc1)c1cccnc1 | – | – | · | – | · | ·
CCc1cccc(CC)c1NC(=O)NC1CCCCC1 | + | – | – | – | – | –
COCCCN(C(=O)CSc1nc2ccccc2c(=O)n1C)c1c(N)n(Cc2ccccc2)c(=O)[nH]c1=O | – | – | · | – | · | ·
Cc1cccc(C(=O)Nc2ccc(C(=O)N/N=C/c3ccc(C)o3)cc2)c1 | ? | – | – | – | · | ·
CCCCOC(=O)C1=C(C)NC(=O)NC1c1ccc([N+](=O)[O-])s1 (stereo not given) | + | – | – | – | – | –
COC(=O)/C(=C/Nc1ccccc1)[N+](=O)[O-] | · | – | – | – | – | –
CCc1ccc(C(=O)NNC(=O)CCN2CCN(Cc3ccccc3)CC2)cc1 | – | – | – | – | · | ·
Cn1ncc2c(N3CCC(Cc4ccccc4)CC3)ncnc21 | – | – | – | – | · | ·
O=C(CNS(=O)(=O)c1ccc(Br)cc1)NCc1ccncc1 | – | – | – | – | · | ·
CCCC/C(C)=N/NC(=O)CN(c1ccc(Br)cc1)S(=O)(=O)c1ccccc1 | – | – | – | – | · | ·
CCn1c(/C=C/c2c[nH]c3ccccc23)nc2ccccc2c1=O | – | – | – | – | · | ·
CCOc1cccc(=O)c2c(C)n(CC(=O)c3ccccc3)c(C)c12 | – | – | – | – | · | ·
CC(=O)Nc1cc(-c2ccccc2Cl)cn2c(-c3ccc(S(C)(=O)=O)cc3)cnc12 | + | – | · | – | – | –
CC(=O)c1cn(CCOc2ccc(F)cc2)c2ccccc12 | – | – | – | – | · | ·
CC(C)C[C@H](NC(=O)OC(C)(C)C)C(=O)N1CCC(C(=O)N[C@@H](Cc2c[nH]c3ccccc23)C(=O)O)CC1 | – | – | – | – | · | ·
COc1ccc(S(=O)(=O)N(C)CC(=O)Nc2ccc(F)cc2)cc1 | – | – | – | – | – | –
C/C(=N\Nc1nc2ccccc2[nH]1)c1ccc(N2CCOCC2)cc1 | – | – | – | – | · | ·
O=[N+]([O-])c1ccccc1/C=C/CN1CCCCC1 | – | – | – | – | – | –
COc1ccc(OC)c(-n2c(O)cnc2Nc2nc(C)cc(C)n2)c1 | – | – | – | – | – | –
COc1ccc2cc(CN(Cc3ccco3)C(c3nnnn3C3CCCCC3)C(C)C)c(=O)[nH]c2c1 (stereo not given) | + | – | – | – | – | –
COc1cccc(-c2c(-c3cc(OC)cc(OC)c3)n(C)c3ccc(-c4cnc(OC)nc4)cc23)c1 | – | – | · | – | · | ·
CCOC(=O)N1CCC(N2CCN(S(=O)(=O)c3ccc(OC)cc3)CC2)CC1 | – | – | – | – | – | 3.5
CC1(C)CC(=O)C2=C(C1)N(Cc1ccco1)C(=O)C2(NC(=O)C1CCCCC1)C(F)(F)F (stereo not given) | – | – | – | – | – | –
CCOC(=O)C1=C(C)N=c2s/c(=C\c3ccc(C(=O)O)cc3)c(=O)n2C1c1ccc(OC)cc1OC (stereo not given) | – | – | – | – | · | ·
SMILES | Myeloid diff 2 | Rpn11 block | TPT1 inhibitor | HNF4A DNA FP | Myeloid diff CP1 | GFP autofluor
CC(C)(C)c1nc(CN2CCCCC2)cc(CN2CCCCC2)c1O | + | – | – | – | – | –
O=S(=O)(NCc1ccncc1)c1ccc(F)c(F)c1 | – | – | · | – | – | –
COc1ccnc(Oc2ccc(C)cc2C)c1C#N | + | – | – | – | – | –
COc1ccc(NS(=O)(=O)c2cc(NC(=O)c3sccc3C)ccc2N2CCOCC2)cc1 | + | – | – | – | – | –
Clc1ccccc1-c1nnc2n1CCCCC2 | – | – | – | – | · | ·
CCN1C(=O)[C@H]2[C@H]3CN=C(SCC4CC4)N3[C@@](Cc3ccccc3)(C(=O)OC)[C@H]2C1=O | – | – | · | – | – | –
Cc1cc(C(=O)O)c(CCCN)s1 | – | – | – | – | – | –
